About 83,000 compounds went through this panel and 20% of them were active in at least one assay; those are over-represented in the sample as a whole.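 Results are percent growth after 48 hours of single-concentration exposure. 100 means growth as in untreated cells, lower positive values show inhibition; negative values down to -100 show cell death.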 A number with no mark means an inactive call. The source made the active and inactive calls.

This assay has as its system NCI-H460 lung. The assay is described as follows: NCI-60 one-dose screen, 48 h (100 = growth as untreated, 0 = no growth, -100 = all killed). The following applies: 10 µM unless noted. How it is done:
Growth inhibition of the NCI-H460 human Non-Small Cell Lung tumor cell line is measured as a screen for anti-cancer activity. Cells are grown in 96 well plates and exposed to the test compound for 48 hours. Compounds are tested at a single concentration, which is 10^-5 M for most compounds. The reported endpoint is percent growth (GI% or GIPRCNT), where numbers from 0 - 100% represent growth inhibition, and numbers from -100% - 0 represent cell death. For example, a value of 40 represents 60% growth inhibition. A value of 0 means no net growth occurred over the course of the experiment. A value of -40 indicates 40% of cells at the beginning of the experiment died by the end of the experiment. A value of -100 means all cells are dead at the end of the experiment.
NCI-60 Human Tumor Cell Lines Screen was performed using the standard one-dose NCI protocol, which is described in more detail at https://dtp.cancer.gov/discovery_development/nci-60/default.htm.
Compounds with GIPRCNT values below 10 were considered active. Activity score was based on GIPRCNT using the following formula: […]
Score is 0 for GIPRCNT values of 100 or above, 50 for GIPRCNT values of 0, and 100 for GIPRCNT values of -100.
Consider `O=C1N/C(=C\c2ccccc2)c2ncccc21`, for which the growth was 113%.

`COc1ccccc1CNCCCCCCCCCCCCN1C(=O)c2ccc3c4c(ccc(c24)C1=O)C(=O)N(CCCCCCCCCCCCNCc1ccccc1OC)C3=O`: the growth was 35.5%.

For `CCOC(=O)c1cc2c(n(C)c1=O)-c1cnn(-c3ccc(OC)cc3)c1CC2`, the growth is 108%.

For `COc1cc(CNCCCN2C(=O)c3ccc4c5c(ccc(c35)C2=O)C(=O)N(CCCNCc2cc(OC)c(OC)c(OC)c2)C4=O)cc(OC)c1OC`, the growth was -75% (active).

Take `COc1cccc(C2CC(=O)Nc3cc4c(cc32)OCO4)c1OC` (stereo not given): the growth is 102%.

`CCOC(=O)c1cn2c3c(cc(F)cc3c1=O)C(CC)c1ccccc1C2` (stereo not given): the growth was 101%.

With `ONc1nc(NO)c2[nH]cnc2n1`, the growth is 86.7%.

Regarding `COc1ccc(-c2nc3sccn3c2/C=C/C(=O)c2cc(OC)c(OC)c(OC)c2)cc1OC`, the growth was 6.91% (active).

In the case of `FC(F)(F)c1cc(CNc2nc(Cl)ncc2Br)cc(C(F)(F)F)c1`, the growth was 95.6%.

As for `COc1nc2c(cc1S(=O)(=O)c1ccccc1)CCc1c-2cnn1-c1ccccc1Cl`, the growth was 67%.

`CCN(c1ccc(C(=O)N2CCN(c3ccccc3)CC2)cc1)S(C)(=O)=O`: the growth is 108%.

As to `CCCN(CCC)c1ccc(/C=C/c2ccc3cc(OCC)ccc3n2)cc1`, the growth is 95.1%.

In the case of `COc1cc(-c2ccc3cc(OC)c(OC)c(OC)c3c2)cc(OC)c1OC`, the growth was 60.3%.

Consider `O=C1NC(=O)C(CSc2ccccc2)(c2ccccc2)N1` (stereo not given), for which the growth was 118%.

Take `O=C(CCCCCCC(=O)Nc1ccc2c(c1)/C(=C/c1ccc[nH]1)C(=O)N2)NO`: the growth is 25.8%.

For `CC1(C)N=C(N)N=C(N)N1c1cccc(/C=C/C=C/c2cccc([N+](=O)[O-])c2)c1`, the growth was 21.3%.

Consider `O=C1CC(c2ccsc2)c2snc(-c3ccc(Cl)cc3)c2N1` (stereo not given), for which the growth was 10.6%.

Consider `COc1ccc(Sc2ccc3[nH]c(=O)nc(N)c3c2)cc1`, for which the growth was 106%.

For `COc1ccc(/C=C(\C#N)c2cc3ccccc3n2C)cc1`, the growth was 6.08% (active).

Regarding `c1ccc2cc(Cn3c(-c4ccc5ccccc5c4)[n+](Cc4ccc5ccccc5c4)c4ccccc43)ccc2c1`, the growth is -81.7% (active).

Regarding `COc1ccc2nc(-n3nc(C)cc3C)c(-n3nc(C)cc3C)nc2c1`, the growth is 108%.

As for `N#C/C(=C\c1ccc[nH]1)c1cc2ccccc2[nH]1`, the growth is 71.1%.

With `COc1ccc(-c2c(-c3cc4c(c(OC)c3OC)OCO4)noc2N)cc1`, the growth was 13.2%.

As for `O=C1c2[nH]cc(CN[C@@H]3CCCN3)c2C(=O)c2c1c(O)c1ccccc1c2O`, the growth was -92.6% (active).

For `CC(=O)c1cc(C)c(OC(=O)c2ccccc2)c(C)c1`, the growth was 106%.

With `c1ccc2cc(-c3n(Cc4ccc5ccccc5n4)c4ccccc4[n+]3Cc3ccc4ccccc4n3)ccc2c1`, the growth was -57.3% (active).

For the compound `NC(=O)c1cccc(-n2ccc3cc(NC(=O)Nc4ccc(Cl)c(Cl)c4)ccc32)n1`, the growth was 75.4%.

Regarding `O=C(NCc1ccc(F)cc1)C1CN(c2ccc(Cl)cc2)N(c2ccc(Cl)cc2)C1=O` (stereo not given), the growth is 48%.

`COC(=O)c1c2c(c(C)[n+]([O-])c1C)C(=O)C=C(NCc1cccc(OC)c1)C2=O`: the growth is -41.6% (active).

In the case of `COc1ccc(OC2=CC(=O)c3ccc(C)nc3C2=O)cc1`, the growth was 86.1%.

For the compound `Cc1cc(C)c(S(=O)O)c(C)c1`, the growth is 109%.

For `CC[Si](CC)(CC)OC1[C@@H](O[Si](CC)(CC)CC)[C@@H](CNC(=O)NC)O[C@H]1n1cnc2c(NC(=O)Nc3ccccc3)ncnc21` (stereo not given in full), the growth was 24.8%.

`O=C(COc1ccc(/C=C2\CSc3ccccc3C2=O)cc1)c1ccc(Cl)cc1`: the growth was 115%.

As to `C=CC(=O)N1CC2(CCC(n3nc(-c4ccc(Oc5ccccc5)cc4)c4c(N)ncnc43)CC2)C1`, the growth was -76.8% (active).

`COc1ccc(C(=O)COc2cccc(/C=C3\CSc4ccc(C)cc4C3=O)c2)cc1`: the growth is 104%.

As for `COc1ccc(/C=N\N2CCOCC2)cc1OC1CCCC1`, the growth was 105%.

Consider `CC(=O)Nc1ccc(Sc2ccc([N+](=O)[O-])o2)cc1`, for which the growth was 46.9%.

As for `O=C(N/N=C/c1ccc(F)cc1)c1[nH]c2ccc(I)cc2c1-c1ccccc1`, the growth is 1.78% (active).

On to `Cc1ccc(N(CSc2ccc(Cl)cc2)CSc2ccc(Cl)cc2)cc1`, for which the growth is 14.3%.

Regarding `CC1(C)N=C(N)N=C(N)N1c1cccc(OCCOc2cccc([N+](=O)[O-])c2)c1`, the growth was 19%.

The record behind these values is PubChem BioAssay (NCI).
